Measured values taken from PubChem BioAssay AID624483 (NMMLSC, 2012).
In all, about 360,000 compounds went through this assay and about 11,000 (3.1%) were called active. Another 2% or so got no clear call; they are omitted. Rule as the data show it: active = fluorescence intensity above about 16000; inconclusive = no clear call, values can overlap the other calls; inactive = below that. The full list was thinned out, with actives kept by preference.

Test: compound fluorescence in toxin protease inhibitor counterscreen, primary screen, artefact control for toxin protease inhibitor project, biochemical, multiplex microsphere, HTS (AID 624483)
Conditions: compound autofluorescence counterscreen, microsphere flow cytometry; stronger effect = higher value
For `O=C(COC(=O)Cc1ccccc1F)NNC(=O)c1ccc(Cl)cc1`, the fluorescence intensity was 5990 (inactive). With `Cc1nc2ncnn2c(C)c1CCC(=O)N1CCN(C(=O)c2ccco2)CC1` the fluorescence intensity was 23100 (active). In the case of `CC(=O)N(OCc1ccc(OC(C)C)c(Cl)c1)C(C)=O`, the fluorescence intensity is reported as 4420 (inactive). In the case of `CC(O)C(NS(=O)(=O)c1ccc(Cl)cc1)C(=O)OCc1cc([N+](=O)[O-])cc2c1OCOC2` (stereo not given), the fluorescence intensity is reported as 3270 (inactive). With `CC(C)n1c(NCc2c[nH]c3ccccc23)nc2ccccc21` the fluorescence intensity was 2940 (inactive). In the case of `COC(=O)c1ccc(C2C(Oc3ccccc3C)C(=O)N2CCc2ccc(OC)c(OC)c2)cc1` (stereo not given), the fluorescence intensity is reported as 2780 (inactive). In the case of `CC1(C(=O)Nc2ccccc2Br)CCN1C(=O)CC1CC1` (stereo not given), the fluorescence intensity is reported as 4640 (inactive). For `Fc1ccc(N2N=C(c3cccs3)CC2c2ccco2)c(F)c1` (stereo not given), the fluorescence intensity was 20900 (active). In the case of `O=C1NC[C@H](Cc2ccc(O)cc2)N(C[C@H]2CCCN2C[C@H](Cc2ccccc2)N2C[C@H](Cc3ccccc3)N(CCc3ccccc3)C(=O)C2=O)C1=O`, the fluorescence intensity is reported as 5960 (inactive). For `O=C1CC2(CC(c3ccc(Cl)cc3)=NO2)C(=O)N1c1ccccc1` (stereo not given), the fluorescence intensity was 5420 (inactive). For `Cc1ccc(S(=O)(=O)N2CCN(C(=O)CCC(=O)NC3CCCc4ccccc43)CC2)cc1` (stereo not given), the fluorescence intensity was 7770 (inactive). With `Cc1ccc(CNC(=O)c2ccccc2CCc2ccccc2)cc1` the fluorescence intensity was 13000 (inactive). For `C/C(COc1ccccc1)=N\NC(=O)c1nnn(-c2nonc2N)c1-c1ccc(C)cc1`, the fluorescence intensity was 2830 (inactive). With `O=C(Nc1ccc(N2CCN(C(=O)c3ccccc3)CC2)c(Cl)c1)c1ncn[nH]1` the fluorescence intensity was 4940 (inactive). With `COc1ccc(CCCNC(=O)C2Cc3c(-c4cccc(C(N)=O)c4)ccnc3O2)cc1` (stereo not given) the fluorescence intensity was 3760 (inactive). With `COc1ccc(NS(=O)(=O)c2ccc(C(=O)Nc3c(C)n(C)n(-c4ccccc4)c3=O)cc2)cc1` the fluorescence intensity was 2940 (inactive). In the case of `Cn1c(=O)c2c(nc(N3CCCCCC3)n2CC(O)COc2ccc(Cl)cc2)n(C)c1=O` (stereo not given), the fluorescence intensity is reported as 21800 (active). In the case of `CCOC(=O)Nc1ccc2c(c1)N(C(=O)CCCl)c1ccccc1[S@]2=O`, the fluorescence intensity is reported as 4240 (inactive). In the case of `Oc1cc2c(cc1CN1CCN(c3ccccc3)CC1)OCO2`, the fluorescence intensity is reported as 5830 (inactive). With `Cc1nn(CC(=O)NCCc2ccccc2)c(=O)c2cc3occc3n12` the fluorescence intensity was 4600 (inactive). For `Cc1nn(Cc2ccc(C(=O)N3N=C(C(F)F)CC3(O)C(F)F)cc2)c(C)c1[N+](=O)[O-]` (stereo not given), the fluorescence intensity was 20600 (active). For `O=C(Nc1ccccc1N1CCN(C(=O)c2ccccc2)CC1)c1ccc2c(c1)OCO2`, the fluorescence intensity was 23400 (active). In the case of `CCOC(=O)c1ccc(-n2c(CCC(=O)O)ccc2-c2ccccc2)cc1`, the fluorescence intensity is reported as 3600 (inactive). With `CCCCn1c(SCC(=O)NCCc2ccc(OC)c(OC)c2)nc2c1c(=O)n(C)c(=O)n2C` the fluorescence intensity was 22600 (active). For `COC(=O)C1=C(C)N(C)C(=S)NC1c1cc(OC)ccc1OC` (stereo not given), the fluorescence intensity was 4360 (inactive). With `C(=C\c1ccccc1)/CSc1nnc(-c2cccnc2)n1Cc1ccco1` the fluorescence intensity was 23400 (active). With `CC(C)C[C@@H](COCc1ccc(Cl)cc1)N1CCN(C(=O)c2ccc(Cl)cc2Cl)CCC1=O` the fluorescence intensity was 4700 (inactive). In the case of `CN(C)CCNC(=O)c1ccc(-c2cn3c(-c4ccc(Oc5ccccc5)cc4)cnc3cn2)cc1`, the fluorescence intensity is reported as 4030 (inactive). For `COc1ccc(OC)c(NC(=O)Cc2cccs2)c1`, the fluorescence intensity was 3820 (inactive). With `Cc1ccccc1N1C(=O)C2ON(c3ccccc3)C(c3ccncc3)C2C1=O` (stereo not given) the fluorescence intensity was 23600 (active). In the case of `COc1cccc(CNC(=O)COc2cc(O)c3c(c2)OC(C)(C)CC3=O)c1`, the fluorescence intensity is reported as 5480 (inactive). With `COc1cc(NC(=O)CN2C(=O)NC(C)(c3ccc(OC(F)F)cc3)C2=O)cc(OC)c1OC` (stereo not given) the fluorescence intensity was 3820 (inactive). In the case of `CS(=O)(=O)N(CC(=O)N1CCOCC1)c1cccc(Cl)c1Cl`, the fluorescence intensity is reported as 4130 (inactive). With `CC1C(=O)N(Cc2cn(Cc3ccco3)nn2)CCS(=O)(=O)N1Cc1ccc(-c2cccc(CO)c2)cc1` (stereo not given) the fluorescence intensity was 3680 (inactive). In the case of `CCOc1cc(C)c(S(=O)(=O)NCc2ccccn2)cc1C`, the fluorescence intensity is reported as 3700 (inactive). In the case of `CCOC(=O)C1CCCN(C(=O)c2ccc(N(C)C)cc2)CC1` (stereo not given), the fluorescence intensity is reported as 2830 (inactive). In the case of `CCOc1ccc(C(=O)Nc2ccc(S(=O)(=O)Nc3cc(C)on3)cc2)cc1`, the fluorescence intensity is reported as 3660 (inactive). In the case of `Cc1cc2ncn(CCCCOc3ccccc3)c2cc1C`, the fluorescence intensity is reported as 17400 (active). For `CC(=O)Nc1cc(-c2ccc(N3CCN(C)CC3)cc2)cn2c(-c3cccc(C(=O)N(C)C)c3)cnc12`, the fluorescence intensity was 2910 (inactive). With `Cn1nc(C(F)(F)F)c(C(=O)Nc2cccc(C(F)(F)F)c2)c1SCc1ccc(Cl)cc1` the fluorescence intensity was 18600 (active). For `CC(=O)NC1CCN(CC(=O)Nc2nccs2)CC1`, the fluorescence intensity was 3460 (inactive). For `Cc1cc(N2CCN(Cc3ccc4c(c3)OCO4)CC2)n2ncnc2n1`, the fluorescence intensity was 21200 (active). With `COC(=O)[C@]12CCCCC=C1N(Cc1cccc3ccccc13)C(=O)[C@H](CC(=O)N1CCOCC1)C2` the fluorescence intensity was 4200 (inactive). In the case of `NNC(=O)c1ccc(COCC(F)(F)C(F)F)cc1`, the fluorescence intensity is reported as 4020 (inactive). For `COc1cc(C(O)c2nc(-c3cccc(C(=O)O)c3)cs2)ccc1F` (stereo not given), the fluorescence intensity was 3440 (inactive). For `CCN(CC)CCNc1nc(-c2ccc(OC(F)F)cc2)c(C)s1`, the fluorescence intensity was 4700 (inactive). With `FC(F)(F)c1nnc2c3ccccc3c(Cl)nn12` the fluorescence intensity was 3190 (inactive). For `CCNC(=O)C1CCCN(C(=O)c2ccc(OC)cc2OC)CC1` (stereo not given), the fluorescence intensity was 2850 (inactive). In the case of `CC1=C(C(N)=O)C(c2ccc(F)cc2)n2nc(CCCO)nc2N1` (stereo not given), the fluorescence intensity is reported as 3660 (inactive). With `COc1ccc(OCCCCN2CCC(C)CC2)cc1` the fluorescence intensity was 3010 (inactive). In the case of `O=C(NCc1cccc(C(F)(F)F)c1)c1ccc2sc(COCCO)nc2c1`, the fluorescence intensity is reported as 3760 (inactive). With `CCOc1ccc(CN(Cc2ccco2)S(=O)(=O)c2ccc(-n3cnnn3)c(OC)c2)cc1` the fluorescence intensity was 11600 (inactive). In the case of `O=C(Nc1nnc(Cc2ccc(Cl)cc2)s1)c1ccncc1`, the fluorescence intensity is reported as 5560 (inactive). In the case of `O=C(C1CC(=O)N(C2CCCC2)C1)N1CCN(c2cccc(C(F)(F)F)c2)CC1` (stereo not given), the fluorescence intensity is reported as 5860 (inactive). With `CCOC(=O)C1(C)CCCN(C(=O)c2ccc(F)c(Cl)c2)C1` (stereo not given) the fluorescence intensity was 3580 (inactive). In the case of `CCNC(=O)C1(C)CCN(Cc2ccc(C(=O)OCC)o2)C1` (stereo not given), the fluorescence intensity is reported as 4060 (inactive). In the case of `CCCNC(=O)C1(C)CCCN(C(=O)c2oc3ccccc3c2C)C1` (stereo not given), the fluorescence intensity is reported as 3630 (inactive). In the case of `Cc1ccc(S(=O)(=O)N2CCN(C(=O)Cc3sc(C)nc3-c3ccc(F)cc3)CC2)c(C)c1`, the fluorescence intensity is reported as 5210 (inactive). With `O=C(c1cccc(F)c1)N1CCN(c2ccc([N+](=O)[O-])c3cccnc23)CC1` the fluorescence intensity was 3360 (inactive). For `CC1(C(=O)NS(=O)(=O)c2ccc(C#N)cc2)CCN1C(=O)c1ccc(C2CCCCC2)cc1` (stereo not given), the fluorescence intensity was 3450 (inactive). In the case of `Cc1cccc(C)c1Cn1c(C)c(C(=O)NCc2cccc(Cl)c2)sc1=O`, the fluorescence intensity is reported as 4280 (inactive). In the case of `C=CCn1c2c(c3ccccc31)CCC2`, the fluorescence intensity is reported as 6080 (inactive). For `Cc1ccc2[nH]c(=O)c(-c3nc4c(C)cccn4c3NCc3ccco3)cc2c1`, the fluorescence intensity was 2400 (inactive). With `Cc1cc(Br)cn2c(Cc3ccsc3)c(-c3ccc(C#N)cc3)nc12` the fluorescence intensity was 4980 (inactive). In the case of `O=C1C(Cl)=C(N2CCOCC2)C(=O)N1c1ccccc1`, the fluorescence intensity is reported as 5720 (inactive). For `CCc1nc2c(OCc3ccc(Cl)cc3Cl)cccn2c1N(C)C(=O)C(C)C`, the fluorescence intensity was 4460 (inactive). In the case of `O=C(COc1ccc(Cl)cc1)Nc1ccc2c(c1)OCO2`, the fluorescence intensity is reported as 3940 (inactive). For `C/C(=N\c1nc2ccccc2n1C)c1cc(Cl)ccc1O`, the fluorescence intensity was 3250 (inactive). With `Brc1ccc2nc(-c3ccccc3)c(Cc3ccccc3)n2c1` the fluorescence intensity was 6060 (inactive). In the case of `CCOC(=O)CNC(=O)CSc1nc2cccnc2n1CC`, the fluorescence intensity is reported as 4460 (inactive). For `O=C(Nc1cccnc1)c1noc2c1CCCCC2`, the fluorescence intensity was 24400 (active). For `CSc1nc(-c2ccco2)nn1C(=O)c1ccccc1Cl`, the fluorescence intensity was 4950 (inactive). With `CCC(=NCc1ccco1)c1c(O)n(Cc2ccccc2)c(=O)[nH]c1=O` the fluorescence intensity was 16900 (active). In the case of `N#Cc1c(N)nc2c(c1N)CC(C(F)(F)F)O2` (stereo not given), the fluorescence intensity is reported as 4380 (inactive). In the case of `O=C(NCCO)C(=O)NCC(c1ccc2c(c1)OCO2)N1CCN(c2ccc(F)cc2)CC1` (stereo not given), the fluorescence intensity is reported as 5880 (inactive). For `Cc1cc(O)ccc1-c1cc(C(=O)NCc2cc(C(F)(F)F)cc(C(F)(F)F)c2)[nH]n1`, the fluorescence intensity was 4030 (inactive). For `CCOC(=O)Nc1ccc2c(c1)N(C(=O)CN1CCN3CCCC3C1)c1ccccc1CC2` (stereo not given), the fluorescence intensity was 18500 (active). With `COc1ccccc1CNc1nc(Nc2ccccc2Cl)c2sccc2n1` the fluorescence intensity was 3450 (inactive). In the case of `O=C(COC(=O)c1ccc(F)c(S(=O)(=O)N2CCOCC2)c1)NCc1ccc2c(c1)OCO2`, the fluorescence intensity is reported as 3750 (inactive). With `COc1ccc(-n2c(SCC(=O)OC(C)C)nnc2-c2ccccn2)cc1` the fluorescence intensity was 23500 (active). For `C=CCNC(=O)c1cc2nc(C3CC3)cc(C(F)F)n2n1`, the fluorescence intensity was 17500 (active). In the case of `C/C(=N\N)c1c(-c2ccccc2)c2cc(Br)ccc2[nH]c1=O`, the fluorescence intensity is reported as 3410 (inactive). For `CCc1nc2c(OCc3ccc(C(F)(F)F)cc3)cccn2c1N(C)C(=O)CC(C)C`, the fluorescence intensity was 3820 (inactive). For `O=C(CCn1c(=S)[nH]c2ccccc2c1=O)NCCCN1CCCC1=O`, the fluorescence intensity was 22700 (active). For `Cn1c(=O)cc(OCC(=O)N2CCN(c3ccccc3F)CC2)c2ccccc21`, the fluorescence intensity was 2380 (inactive). In the case of `COc1ccc(Br)cc1CN(C)C(=O)C1CC(=O)N(C2CCCC2)C1` (stereo not given), the fluorescence intensity is reported as 3870 (inactive). With `Cc1ccc(-n2c(=O)c(C#N)cc3c(=O)n4ccccc4nc32)cc1C` the fluorescence intensity was 24200 (active). For `Cc1cccc(N2CCN(C(=O)/C=C/c3ccco3)CC2)c1C`, the fluorescence intensity was 2640 (inactive). In the case of `Cc1onc(-c2ccccc2)c1C(=O)N1CCN(S(=O)(=O)c2ccccc2C(F)(F)F)CC1`, the fluorescence intensity is reported as 3570 (inactive). With `COc1cc(/C=C/C(=O)OCC(=O)NCCCc2ccccc2)ccc1O` the fluorescence intensity was 5380 (inactive).
